According to PubChem BioAssay:
Activity calls are given as the source filed them.

Experiments:
[1] = small molecules captured by biotinylated probe aFSTL3 – biochemical, small-molecule microarray, fluorescence 635/667, stem cell growth factor project, primary screen (AID 1064); settings: higher = more signal;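 also: measures binding of the biotinylated anti-FSTL3 antibody to printed compounds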
[2] = binders from COS7 lysate, DM2A8 probe, primary screen, torsin A project, cell lysate, small-molecule microarray, fluorescence 635/667 (AID 1065); settings: higher = more signal, COS7 lysate expressing mutant human TOR1A
[3] = small molecules captured by biotinylated probe aFGF2 – biochemical, small-molecule microarray, fluorescence 635/667, stem cell growth factor project, primary screen (AID 1067); settings: higher = more signal;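 also: measures binding of biotinylated aFGF2 protein to printed compounds on slides; z-score merges feature fluorescence and signal-to-noise across triplicate slides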
[4] = small molecules captured by biotinylated probe aFGF10 – biochemical, small-molecule microarray, fluorescence 635/667, stem cell growth factor project, primary screen (AID 1071); settings: higher = more signal;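 also: score merges 667 nm spot intensity and signal to noise from triplicate slides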
[5] = biological target: Neurogenic locus notch homolog protein 2 (Homo sapiens) (UniProt Q04721); assay: small molecules binding Notch2 protein – biochemical, small-molecule microarray, 635 nm fluorescence, stem cell growth factors, primary screen (AID 1073); settings: higher = more signal
[6] = biological target: Pro-neuregulin-1, membrane-bound isoform (Homo sapiens) (UniProt Q02297); assay: small molecules binding neuregulin-1 protein – biochemical, small-molecule microarray, fluorescence 635/667, psychiatric disease protein project, primary screen (AID 1075); settings: NRG1 binding, 635 nm fluorescence, higher = more signal;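 also: score combines 667 nm spot fluorescence with signal to noise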
[7] = system: Neuregulin-1 EGF-like domain; assay: small molecules binding NRG1 EGF domain – biochemical, small-molecule microarray, 635 nm fluorescence, primary screen (AID 1081); settings: higher = more signal;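 also: binding of the protein to compounds printed on small-molecule microarray slides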
[8] = FRG1 expression reporter modulators in myotubes – cell-based, C2C12 myotubes, firefly/Renilla luciferase, luminescence, FRG1 inhibition for FSHD, primary screen (AID 1084); settings: FRG1 promoter luciferase, higher = more signal, called active from +8 up or from −8 down
[9] = small molecules captured by biotinylated probe aFST – biochemical, small-molecule microarray, fluorescence 635/667, stem cell growth factor project, primary screen (AID 1086); settings: higher = more signal;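 also: score merges 667 nm fluorescence with signal-to-noise of each printed compound spot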
[10] = binders of probe aHhip on microarray, primary screen, stem cell growth factor project, biochemical, small-molecule microarray, fluorescence 635/667 (AID 1087); settings: higher = more signal;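 also: score merges spot fluorescence at 667nm with spot signal to noise ratio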
[11] = system: PRMT1 (protein arginine N-methyltransferase 1); assay: small molecules binding arginine methyltransferase PRMT1 – biochemical, small-molecule microarray, 635 nm fluorescence, primary screen (AID 1088); settings: higher = more signal;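 also: binding of Prmt1 protein to compounds spotted on small-molecule microarray slides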
[12] = growth effects on S. cerevisiae YJM789 – YJM789 clinical isolate, OD600, 24 h, basal, primary screen (AID 1089); settings: higher = more signal, called active from +8 up or from −8 down;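 also: growth of clinical yeast isolate S. cerevisiae YJM 789 seeded 1000 cells per well; test concentration not given here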
[13] = S. pombe growth modifiers, basal conditions – strain 972, OD600, 24 h, no modulator, primary screen (AID 1090);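 also: basal condition with compound alone and no growth modifier present; test concentration not given here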; settings: S. pombe 972 growth, higher = more signal, called active from +8 up or from −8 down
[14] = budding yeast growth modifiers under rapamycin – strain BY4716, OD600, 96 h, primary screen (AID 1091); also: test concentration not given here; settings: S. cerevisiae BY4716 + rapamycin, higher = more signal, called active from +8 up or from −8 down
[15] = biological target: Torsin-1A-interacting protein 2 (Homo sapiens) (UniProt Q8NFQ8); assay: small molecules binding lysate-expressed LULL1 – cell lysate, human LULL1 lysate, 635/667 nm fluorescence, primary screen (AID 1092); settings: small-molecule microarray, hLULL1 lysate binding, 635 nm fluorescence; higher = more signal;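 also: probe is lysate of COS7 cells overexpressing human LULL1; score merges per-feature 667 nm fluorescence with signal-to-noise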
[16] = optical density change of DRC41 E. coli – strain DRC41, OD650, 24 h, E. coli filamentation project, primary screen (AID 1093);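 also: MC1000 strain lacking acrAB efflux and sulA so SOS filamentation is blocked; test concentration not given here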; settings: E. coli DRC41 growth, higher = more signal, called active from +8 up or from −8 down
[17] = probe aLefty2 binding to arrayed compounds – biochemical, biotinylated probe, 635/667 nm fluorescence, primary screen (AID 1094); settings: small-molecule microarray, higher = more signal;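 also: score merges spot fluorescence near 667 nm with spot signal-to-noise ratio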
[18] = system: Noggin (protein binding on small-molecule microarray); assay: small molecules binding Noggin protein – biochemical, 635/667 nm fluorescence, primary screen (AID 1095); settings: 635 nm fluorescence, higher = more signal;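 also: score merges 667 nm feature fluorescence with signal to noise over triplicate slides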
[19] = biological target: Neurogenic locus notch homolog protein 3 (Homo sapiens) (UniProt Q9UM47); assay: small molecules binding NOTCH3 protein – biochemical, 635/667 nm fluorescence, primary screen (AID 1096); settings: small-molecule microarray, 635 nm fluorescence, higher = more signal
[20] = probe aEGFR binding to arrayed compounds – biochemical, biotinylated probe, 635/667 nm fluorescence, primary screen (AID 1097); settings: small-molecule microarray, higher = more signal;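 also: probe is a biotinylated anti-EGFR antibody binding compounds printed on slides; score combines fluorescence near 667 nm and signal to noise of each spot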

Pro-neuregulin-1, membrane-bound isoform (Homo sapiens), sequence (Q02297 whole entry, looked up, the tested form may be a part, canonical isoform): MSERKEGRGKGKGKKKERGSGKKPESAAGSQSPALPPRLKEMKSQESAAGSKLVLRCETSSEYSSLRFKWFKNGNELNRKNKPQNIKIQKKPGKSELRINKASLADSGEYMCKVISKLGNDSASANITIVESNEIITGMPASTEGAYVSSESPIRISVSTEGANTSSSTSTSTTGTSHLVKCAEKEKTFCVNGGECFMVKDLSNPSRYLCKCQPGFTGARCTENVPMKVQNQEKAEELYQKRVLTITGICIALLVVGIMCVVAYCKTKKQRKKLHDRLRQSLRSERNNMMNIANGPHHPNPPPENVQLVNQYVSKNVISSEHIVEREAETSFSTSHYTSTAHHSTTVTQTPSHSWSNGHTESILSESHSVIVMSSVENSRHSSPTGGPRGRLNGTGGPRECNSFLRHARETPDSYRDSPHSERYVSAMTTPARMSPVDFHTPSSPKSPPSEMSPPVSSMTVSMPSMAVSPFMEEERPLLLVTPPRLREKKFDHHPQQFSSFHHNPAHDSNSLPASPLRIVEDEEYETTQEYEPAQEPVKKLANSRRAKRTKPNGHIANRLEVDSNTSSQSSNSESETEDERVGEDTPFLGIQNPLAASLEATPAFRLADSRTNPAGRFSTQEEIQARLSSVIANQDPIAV
Neurogenic locus notch homolog protein 2 (Homo sapiens), sequence (Q04721 whole entry, looked up, canonical isoform): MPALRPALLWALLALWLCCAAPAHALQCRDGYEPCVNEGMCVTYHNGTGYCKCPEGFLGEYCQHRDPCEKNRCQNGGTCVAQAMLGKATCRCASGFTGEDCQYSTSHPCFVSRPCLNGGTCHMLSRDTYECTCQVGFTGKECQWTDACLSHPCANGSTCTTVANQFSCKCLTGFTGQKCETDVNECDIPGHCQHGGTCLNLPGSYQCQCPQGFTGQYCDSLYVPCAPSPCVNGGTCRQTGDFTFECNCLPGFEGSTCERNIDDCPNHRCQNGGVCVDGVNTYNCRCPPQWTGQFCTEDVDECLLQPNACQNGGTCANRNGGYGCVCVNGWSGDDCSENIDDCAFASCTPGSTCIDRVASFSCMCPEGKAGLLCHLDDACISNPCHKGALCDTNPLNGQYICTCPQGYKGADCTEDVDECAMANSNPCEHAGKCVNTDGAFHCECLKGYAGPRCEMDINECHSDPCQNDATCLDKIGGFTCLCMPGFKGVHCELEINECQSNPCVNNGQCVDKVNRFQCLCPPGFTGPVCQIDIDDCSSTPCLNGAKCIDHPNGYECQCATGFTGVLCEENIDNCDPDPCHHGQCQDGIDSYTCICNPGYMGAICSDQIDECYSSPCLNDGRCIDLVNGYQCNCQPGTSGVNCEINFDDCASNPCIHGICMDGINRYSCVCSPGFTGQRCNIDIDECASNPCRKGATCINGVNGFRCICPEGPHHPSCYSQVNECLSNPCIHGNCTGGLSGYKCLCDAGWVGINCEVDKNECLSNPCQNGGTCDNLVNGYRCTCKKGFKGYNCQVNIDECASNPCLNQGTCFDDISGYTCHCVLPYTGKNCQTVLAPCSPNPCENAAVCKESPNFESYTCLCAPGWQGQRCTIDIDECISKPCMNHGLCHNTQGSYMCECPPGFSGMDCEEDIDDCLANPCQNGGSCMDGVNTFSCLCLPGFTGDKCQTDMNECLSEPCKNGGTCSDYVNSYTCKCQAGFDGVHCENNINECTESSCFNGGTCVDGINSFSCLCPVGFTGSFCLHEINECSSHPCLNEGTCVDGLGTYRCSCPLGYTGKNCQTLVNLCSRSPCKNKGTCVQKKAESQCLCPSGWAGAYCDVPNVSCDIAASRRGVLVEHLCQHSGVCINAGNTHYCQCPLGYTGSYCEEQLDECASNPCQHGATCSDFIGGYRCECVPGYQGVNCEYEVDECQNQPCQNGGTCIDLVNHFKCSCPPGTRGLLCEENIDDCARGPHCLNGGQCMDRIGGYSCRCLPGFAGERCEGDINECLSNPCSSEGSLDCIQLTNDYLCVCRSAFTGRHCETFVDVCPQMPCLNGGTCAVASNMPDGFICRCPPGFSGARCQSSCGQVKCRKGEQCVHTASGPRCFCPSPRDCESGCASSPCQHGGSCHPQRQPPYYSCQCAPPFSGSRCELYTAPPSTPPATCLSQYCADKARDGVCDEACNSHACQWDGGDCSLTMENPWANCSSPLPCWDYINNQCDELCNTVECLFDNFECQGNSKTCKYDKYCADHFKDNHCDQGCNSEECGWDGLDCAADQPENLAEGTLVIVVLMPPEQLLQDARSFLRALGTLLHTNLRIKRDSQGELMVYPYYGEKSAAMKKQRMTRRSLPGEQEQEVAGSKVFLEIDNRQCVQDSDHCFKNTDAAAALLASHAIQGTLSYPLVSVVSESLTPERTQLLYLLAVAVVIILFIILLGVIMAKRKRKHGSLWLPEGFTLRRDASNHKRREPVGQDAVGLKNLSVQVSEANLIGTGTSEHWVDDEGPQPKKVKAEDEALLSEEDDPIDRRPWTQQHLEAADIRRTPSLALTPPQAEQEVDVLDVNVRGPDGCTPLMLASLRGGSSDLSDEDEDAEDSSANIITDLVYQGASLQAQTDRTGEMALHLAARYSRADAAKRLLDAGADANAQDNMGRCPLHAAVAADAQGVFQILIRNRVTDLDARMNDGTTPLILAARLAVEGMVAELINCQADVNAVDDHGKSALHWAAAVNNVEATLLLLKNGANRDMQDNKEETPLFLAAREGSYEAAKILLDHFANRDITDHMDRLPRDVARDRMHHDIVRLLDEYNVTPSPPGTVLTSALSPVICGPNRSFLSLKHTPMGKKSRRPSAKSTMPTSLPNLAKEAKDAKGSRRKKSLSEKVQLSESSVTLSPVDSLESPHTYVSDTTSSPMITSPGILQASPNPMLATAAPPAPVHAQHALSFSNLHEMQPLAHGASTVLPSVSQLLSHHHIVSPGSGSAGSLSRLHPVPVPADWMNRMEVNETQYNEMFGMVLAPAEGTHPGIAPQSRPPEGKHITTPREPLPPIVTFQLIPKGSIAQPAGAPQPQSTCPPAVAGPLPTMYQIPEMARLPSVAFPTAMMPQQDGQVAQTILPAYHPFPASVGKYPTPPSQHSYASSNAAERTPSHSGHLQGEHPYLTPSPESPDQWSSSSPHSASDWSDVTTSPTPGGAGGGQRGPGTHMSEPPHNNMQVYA
Torsin-1A-interacting protein 2 (Homo sapiens), sequence (Q8NFQ8 whole entry, looked up): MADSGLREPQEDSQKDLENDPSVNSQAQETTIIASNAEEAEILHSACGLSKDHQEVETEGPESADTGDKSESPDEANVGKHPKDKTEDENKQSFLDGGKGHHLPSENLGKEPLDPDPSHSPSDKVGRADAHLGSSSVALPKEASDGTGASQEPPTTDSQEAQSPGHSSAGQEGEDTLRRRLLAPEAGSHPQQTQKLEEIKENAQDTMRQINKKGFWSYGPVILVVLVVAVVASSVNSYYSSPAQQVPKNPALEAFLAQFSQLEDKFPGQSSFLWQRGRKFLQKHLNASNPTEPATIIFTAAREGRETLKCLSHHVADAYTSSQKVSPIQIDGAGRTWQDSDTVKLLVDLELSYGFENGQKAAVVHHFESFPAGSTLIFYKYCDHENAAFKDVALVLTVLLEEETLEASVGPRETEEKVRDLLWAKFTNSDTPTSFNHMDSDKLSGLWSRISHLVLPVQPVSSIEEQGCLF

Compound	composite z-score [1]	composite z-score [2]	composite z-score [3]	composite z-score [4]	composite z-score [5]	composite z-score [6]	composite z-score [7]	z-score [8]	composite z-score [9]	composite z-score [10]	composite z-score [11]	z-score [12]	z-score [13]	z-score [14]	composite z-score [15]	z-score [16]	composite z-score [17]	composite z-score [18]	composite z-score [19]	composite z-score [20]
[N-]=[N+]=Nc1ccccc1[C@H]1OC(c2ccc(OCCCO)cc2)=N[C@@]1(Cc1ccccc1)C(=O)NCc1ccccc1	-0.274	-0.357	0.0722	0.639	1.12	0.883	0.567	-1.55 (inactive)	0.686	0.0373	1.57	-2.78 (inactive)	-2.1 (inactive)	1.12 (inactive)	2.79	1.81 (inactive)	-0.0192	0.641	1.04	-0.0066
COC(=O)[C@@]1(Cc2ccccc2)[C@H]2c3cc(C(=O)N4CCCC4)n(Cc4ccccc4)c3C[C@H]2CN1C(=O)c1ccccc1	0.425	-0.463	0.113	0.742	1.69	1.6	1.01	-1.15 (inactive)	1.54	-0.135	-0.089	-0.0324 (inactive)	0.58 (inactive)	1.55 (inactive)	3.41	-0.745 (inactive)	0.432	0.0362	1.05	0.416
CCOC(=O)C1=CC[C@@H](c2ccccc2)N(S(=O)(=O)c2ccc(C)cc2)[C@H]1C=C(C)C	-0.259	0.644	0.119	0.831	1.46	0.944	0.957	-2.39 (inactive)	1.58	-0.199	1.54	0.465 (inactive)	2.76 (inactive)	4 (inactive)	3.22	0.322 (inactive)	0.0704	0.793	1.06	0.101
CCCCC(=C=CC[C@H](O)c1cccc(OCCO)c1)C[C@H](O)COCc1ccccc1	-0.0829	0.284	-0.112	0.205	-0.431	-0.491	0.794	-0.664 (inactive)	-0.11	-0.28	0.494	-0.646 (inactive)	-0.586 (inactive)	-1.15 (inactive)	1.04	0.338 (inactive)	-0.195	-0.0291	-0.323	-0.154
CC1CC/C=C\[C@H]2OC34C=CCN(Cc5ccccc5)C(=O)[C@H]3N(CCO)C(=O)[C@@H]4C2C(=O)O1 (stereo not given in full)	0.767	2.2	-0.0662	1.1	-0.821	1.86	1.51	0.781 (inactive)	-0.253	-0.0994	0.205	-0.404 (inactive)	-0.791 (inactive)	0.285 (inactive)	1.27	1.36 (inactive)	-0.0042	-0.585	-0.127	-0.113
CCN(CC)c1ccc(N2CC=CC34O[C@@H]5/C=C\CCCOC(=O)C5[C@H]3C(=O)N(CCCCCO)[C@@H]4C2=O)cc1 (stereo not given in full)	0.0158	-1.53	-0.205	-1.03	-1.2	1.04	0.516	0.609 (inactive)	-0.663	-0.0994	-0.752	-0.177 (inactive)	-0.691 (inactive)	-0.624 (inactive)	0.45	-0.838 (inactive)	-0.231	-0.873	-0.404	-0.216
O=C(N1CCOCC1)[C@@]1(CCS(=O)(=O)c2ccccc2)COC(c2ccc(OCCCO)cc2)=N1	0.229	0.281	-0.0348	0.797	-0.194	0.929	0.942	-1.85 (inactive)	0.54	0.041	0.988	0.0962 (inactive)	0.365 (inactive)	-0.408 (inactive)	3.18	1.01 (inactive)	-0.139	0.0307	0.0961	-0.174
CN1C(=O)C2C=CC(C(O)c3cccc4ccccc34)N(NC(=O)OC(C)(C)C)C2C1=O (stereo not given)	1.07	1.79	0.194	0.586	1.37	2.11	1.15	0.93 (inactive)	1.4	-0.0296	1.25	-1.04 (inactive)	-0.397 (inactive)	-0.0612 (inactive)	2.63	-0.094 (inactive)	0.712	-0.773	1.02	0.37
CCC[C@@H]1C[C@@]1(CCC)[C@@H](NC(=O)c1ccco1)c1ccc(Cl)cc1	-0.0089	-0.441	-0.163	0.0059	-0.259	-0.656	-1.26	-0.632 (inactive)	0.161	-0.313	-1.25	0.349 (inactive)	-0.0896 (inactive)	0.194 (inactive)	-0.825	-1.1 (inactive)	-0.149	-0.174	-0.625	-0.165
COCCCNC(=O)[C@@]1(C)c2ccccc2C(=O)N(c2ccc(C)cn2)[C@H]1c1ccc(CO)cc1	-0.722	-0.331	-0.308	-1.12	-1.15	0.906	0.632	0.811 (inactive)	-0.892	-0.439	0.194	-0.435 (inactive)	-0.473 (inactive)	-1.67 (inactive)	3.55	0.288 (inactive)	-0.428	-0.978	-0.99	-0.427
